Here are results for 23 compounds from PubChem BioAssay (Tox21).

Results filed as inconclusive are left out. Activity calls are given as the source filed them. Unless noted, calls follow the shape of the dose curve; as a rule, active = well fitted curve in the direction sought with a large enough effect in the repeat runs; inconclusive = weak or mixed curves; inactive = flat fitted curve, though single readings scatter.

A short description of assay [1]: qHTS assay to test for compound auto fluorescence at 535 nm (green) in HEK293 cells (AID 720680).
The nature of assay [2]: qHTS assay to test for compound auto fluorescence at 460 nm (blue) in HEK293 cell free culture (AID 720681). The procedure, abridged: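 Blue fluorescence (Ex 405/Em 460 nm, triamterene-equivalent) was read immediately after pin transfer of compound or DMSO into medium (DMEM, 10% FBS) without cells.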
A short description of assay [3]: qHTS assay to test for compound auto fluorescence at 535 nm (green) in HEK293 cell free culture (AID 720682). The procedure, abridged: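 No cells present: wells hold DMEM supplemented with 10% FBS, into which compound or vehicle is pinned. Green emission is then recorded (485 nm excitation, 535 nm emission) and scaled to fluorescein.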
Assay [4] is described as follows: qHTS assay to test for compound auto fluorescence at 590 nm (red) in HEK293 cell free culture (AID 720683). The procedure, abridged:
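Red-channel autofluorescence of compounds in culture medium (DMEM, 10% FBS), no cells, measured at 540/590 nm. Rose Bengal sodium is the reference fluorophore for equivalence.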

Assay [5] can be described thus: qHTS assay to test for compound auto fluorescence at 590 nm (red) in HepG2 cell free culture (AID 720684). Summed up:
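Steps: dispense MEM/10% FBS medium, no cells; pin compound or DMSO vehicle; read red channel, Ex/Em 540/590 nm. Output given as Rose Bengal sodium equivalents.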

A short description of assay [6]: qHTS assay to test for compound auto fluorescence at 460 nm (blue) in HepG2 cell free culture (AID 720685). The procedure, abridged: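 Compound (23 nL) or DMSO pinned into cell-free MEM with 10% FBS; blue fluorescence read at 405/460 nm excitation/emission, expressed as auto-fluorescence equivalency to triamterene.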
Assay [7] can be described thus: qHTS assay to test for compound auto fluorescence at 535 nm (green) in HepG2 cell free culture (AID 720686).
For assay [8], the target named is Glucocorticoid receptor (Homo sapiens) (UniProt P04150). As to the kind of experiment: qHTS assay to identify small molecule agonists of the glucocorticoid receptor (GR) signaling pathway (AID 720691; active = well fitted activation curve with a large enough effect in the signal ratio in the repeat runs, not every such curve was filed as active; the % refers to the signal ratio). Particulars: GR-bla HeLa, beta-lactamase reporter ratio, 18 h; activation: at 62.4 µM (top of the series). The procedure, abridged:
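Agonist mode in a HeLa line carrying a GRE-controlled beta-lactamase reporter. Compounds act for 18 h at 37 C before a 2 h room-temperature FRET substrate step and fluorescence reading.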

The nature of assay [9]: qHTS assay to test for compound auto fluorescence at 460 nm (blue) in HepG2 cells (AID 720687). Summed up: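 Blue-channel autofluorescence (Ex/Em 405/460 nm, triamterene-equivalent) was measured after 1 hr compound exposure at 37 C, 5% CO2. Cells were HepG2, plated overnight at 37 C in MEM plus 10% FBS.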
Assay [10] addresses Glucocorticoid receptor (Homo sapiens) (UniProt P04150). As to the kind of experiment: qHTS assay to identify small molecule antagonists of the glucocorticoid receptor (GR) signaling pathway (AID 720692; active = well fitted inhibition curve with a large enough effect in the signal ratio in the repeat runs, not every such curve was filed as active; the % refers to the signal ratio; also: potency is read from the fitted curve at half-maximal effect). The procedure, abridged: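 Cells plated, rested 4 h at 37 C/5% CO2; compounds in DMSO pin-transferred; dexamethasone added to 5 nM final; 18 h at 37 C; B/G FRET substrate added, 2 h room temperature; fluorescence measured.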

Sequence of Glucocorticoid receptor (Homo sapiens) (P04150 whole entry, looked up): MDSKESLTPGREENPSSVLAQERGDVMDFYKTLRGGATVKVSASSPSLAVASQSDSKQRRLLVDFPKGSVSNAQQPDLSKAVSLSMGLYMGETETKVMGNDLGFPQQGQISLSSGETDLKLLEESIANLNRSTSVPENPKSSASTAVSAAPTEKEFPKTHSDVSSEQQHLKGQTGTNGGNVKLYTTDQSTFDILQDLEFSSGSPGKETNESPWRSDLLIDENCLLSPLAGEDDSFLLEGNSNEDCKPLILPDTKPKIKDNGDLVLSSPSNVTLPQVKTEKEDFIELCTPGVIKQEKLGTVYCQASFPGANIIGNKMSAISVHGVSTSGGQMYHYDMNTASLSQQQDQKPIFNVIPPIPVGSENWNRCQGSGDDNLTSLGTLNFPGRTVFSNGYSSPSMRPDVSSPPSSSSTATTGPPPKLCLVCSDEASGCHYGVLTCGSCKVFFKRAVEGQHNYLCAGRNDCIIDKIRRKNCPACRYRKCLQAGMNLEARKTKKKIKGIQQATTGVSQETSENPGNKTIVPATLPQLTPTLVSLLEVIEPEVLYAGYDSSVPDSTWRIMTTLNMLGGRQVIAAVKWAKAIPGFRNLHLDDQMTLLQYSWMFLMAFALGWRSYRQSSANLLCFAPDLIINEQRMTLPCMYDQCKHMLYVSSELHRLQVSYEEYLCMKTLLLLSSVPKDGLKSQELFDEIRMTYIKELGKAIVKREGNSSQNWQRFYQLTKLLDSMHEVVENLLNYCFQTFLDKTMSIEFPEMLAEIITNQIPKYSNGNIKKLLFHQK

In the case of `OCC1(CO)COC(C(Cl)(Cl)Cl)OC1`, the compound was called inactive in assay [1], in assay [3], in [4] and in assay [5]. Further, the Potency entry in assay [2], in [6], in assay [7] and in [8] was “inactive” each time.

For `CCCCCCCCOC(=O)c1cc(O)c(O)c(O)c1`, the outcome in [1], in [3], in assay [4] and in assay [5] was inactive. In addition, the Potency entry in [2] and in assay [7] was “inactive” each time.

For `N#Cc1nc(Cl)c(Cl)c(Cl)c1Cl`, the compound was called inactive in assay [1], in assay [3], in assay [4] and in assay [5]. For the same compound, the Potency result in assay [2], in [6], in assay [7] and in assay [9] was “inactive” each time. The Potency in assay [10] was 1.23 µM (active).

Consider `Cc1c(O)c(=O)ccn1C`, for which the result in [1], in assay [3], in assay [4] and in assay [5] was inactive. In addition, the Potency entry in assay [2], in assay [6], in assay [7], in assay [8] and in assay [10] was “inactive” in each case.

With `CC(=O)OCC1=C(C(=O)O)N2C(=O)[C@@H](NC(=O)Cc3ccccc3)[C@H]2SC1`, the call in assay [1], in assay [3], in [4] and in assay [5] was inactive. The Potency result in [2], in assay [6], in assay [7] and in [8] was “inactive” in each case.

As to `CCCCCCCCCCCCCCCCCCNC(=O)OC1CCN(C(=O)OC[C@H](COC(=O)N(Cc2cccc[n+]2CC)C(=O)c2ccccc2OC)OC)CC1`, the call in assay [1], in [3], in assay [4] and in assay [5] was inactive. Besides, the Potency result in [2], in assay [7] and in assay [9] was “inactive” each time.

On to `CCC(=O)OC(OP(=O)(CCCCc1ccccc1)CC(=O)N1C[C@H](C2CCCCC2)C[C@H]1C(=O)O)C(C)C` (some centres undefined), for which the call in [1], in [3], in assay [4] and in assay [5] was inactive. Besides, the Potency result in [2], in [6], in [7] and in assay [8] was “inactive” throughout.

For `C=C1[C@@H]2CC[C@@H](C2)C1(C)C`, the call in assay [1], in [3], in [4] and in [5] was inactive. The Potency result in [2], in [6], in assay [7] and in [8] was “inactive” each time.

As to `O=C(O)c1cc(O)c2c(c1)[C@H]([C@H]1c3cc(C(=O)O)cc(O)c3C(=O)c3c(O[C@@H]4O[C@H](CO)[C@@H](O)[C@H](O)[C@H]4O)cccc31)c1cccc(O[C@@H]3O[C@H](CO)[C@@H](O)[C@H](O)[C@H]3O)c1C2=O`, the result in assay [1], in assay [3], in assay [4] and in [5] was inactive. Also, the Potency entry in assay [2], in assay [6], in assay [7], in assay [8] and in [10] was “inactive” in each case.

On to `CCCCCCCCCCCCN1CCCC1=O`, for which the compound was classed as inactive in [1], in assay [3], in assay [4] and in assay [5]. In addition, the Potency result in assay [2], in assay [7] and in assay [9] was “inactive” throughout.

With `CO[C@H](C(=O)[C@@H](O)[C@@H](C)O)C1Cc2cc3cc(O[C@H]4C[C@@H](O[C@H]5C[C@@H](O)[C@H](O)[C@@H](C)O5)[C@@H](O)[C@@H](C)O4)c(C)c(O)c3c(O)c2C(=O)[C@H]1O[C@H]1C[C@@H](O[C@H]2C[C@@H](O[C@H]3C[C@](C)(O)[C@H](O)[C@@H](C)O3)[C@H](O)[C@@H](C)O2)[C@H](O)[C@@H](C)O1` (some centres undefined), the result in assay [1], in [3], in assay [4] and in [5] was inactive. Moreover, the Potency entry in assay [2], in [7] and in assay [9] was “inactive” each time.

Regarding `CC(=O)N(C)C`, the compound was called inactive in assay [1], in assay [3], in assay [4] and in assay [5]. Also, the Potency entry in [2], in [7] and in assay [9] was “inactive” throughout.

Regarding `CC(=O)OCC(=O)[C@@]1(O)CC[C@H]2[C@@H]3CCC4=CC(=O)CC[C@]4(C)C3=CC[C@@]21C`, the compound was classed as inactive in assay [1], in [3], in assay [4] and in assay [5]. Moreover, the Potency entry in [2], in assay [6], in assay [7] and in assay [8] was “inactive” each time.

Regarding `NC(=O)C1c2ccccc2CCc2ccccc21`, the call in assay [1], in [3], in assay [4] and in assay [5] was inactive. For the same compound, the Potency result in assay [2], in [6], in [7], in assay [8] and in assay [10] was “inactive” each time.

Turning to `CCC(O)c1ccccc1` (centres undefined), the compound was called inactive in [1], in assay [3], in [4] and in assay [5]. Further, the Potency entry in assay [2], in assay [6], in assay [7], in [8] and in [10] was “inactive” in each case.

Take `CC(CNC(=O)c1cccnc1)NC(=O)c1cccnc1` (centres undefined): the result in assay [1], in assay [3], in assay [4] and in assay [5] was inactive. In addition, the Potency result in assay [2], in assay [6], in [7] and in assay [8] was “inactive” throughout.

Turning to `CO[C@H]1C[C@H](O[C@H]2[C@H](C)[C@@H](O[C@@H]3O[C@H](C)C[C@H](N(C)C)[C@H]3O)[C@@H](C)C[C@]3(CO3)C(=O)[C@H](C)[C@@H](O)[C@@H](C)[C@@H](C)OC(=O)[C@@H]2C)O[C@@H](C)[C@@H]1O`, the call in assay [1], in assay [3], in assay [4] and in [5] was inactive. In addition, the Potency result in assay [2], in [6], in [7] and in [8] was “inactive” in each case.

Consider `Oc1ccc(Cl)c2c1CCC2`, for which the result in assay [1], in assay [3], in assay [4] and in assay [5] was inactive. For the same compound, the Potency result in assay [2], in assay [6], in assay [7] and in [8] was “inactive” each time.

As to `O=C1c2ccccc2C(=O)C1c1ccc(F)cc1`, the result in [1], in assay [3], in assay [4] and in [5] was inactive. Besides, the Potency result in assay [2], in assay [6], in assay [7], in assay [9], in [8] and in assay [10] was “inactive” throughout.

For `COc1ccc(/C=N/NC(=O)c2ccncc2)c(C(=O)O)c1OC`, the outcome in assay [1], in [3], in [4] and in assay [5] was inactive. Further, the Potency result in assay [2], in [6], in assay [7] and in [8] was “inactive” in each case.

`Nc1c(CC(=O)O)cccc1C(=O)c1ccccc1`: the compound was classed as inactive in assay [1], in [3], in assay [4] and in assay [5]. For the same compound, the Potency entry in assay [2], in assay [6], in assay [7], in assay [9], in assay [8] and in assay [10] was “inactive” each time.

Consider `NCCO/C=C/[C@H](N)C(=O)O`, for which the outcome in assay [1], in assay [3], in assay [4] and in [5] was inactive. For the same compound, the Potency result in assay [2], in [6], in [7], in assay [8] and in [10] was “inactive” in each case.

For the compound `CC1(C)S[C@@H]2[C@H](NC(=O)[C@@H](NC(=O)N3CCNC3=O)c3ccccc3)C(=O)N2[C@H]1C(=O)O`, the compound was classed as inactive in [1], in [3], in assay [4] and in assay [5]. The Potency result in assay [2], in [6], in [7], in assay [8] and in assay [10] was “inactive” in each case.
